From PubChem BioAssay (Tox21)
Inconclusive results are not listed. Activity calls are given as the source filed them. Unless noted, the call rests on the fitted dose curve.

Legend:
[1] = qHTS assay to identify small molecule agonists of the vitamin D receptor (VDR) signaling pathway - cell viability counter screen (AID 743224; active means well fitted curve in the direction sought with a large enough effect in the repeat runs; an effect the other way counts as inactive or inconclusive; further: series mostly up to about 63 µM; nearly all actives have a fitted effect of over 50% in size)
Method in brief: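 Here cell health was gauged by luminescent ATP detection (CellTiter-Glo, 30 min RT) in VDR-bla cells that had been incubated with test compounds for 16 h at 37C and 5% CO2.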

[2] = qHTS assay to identify small molecule antagonists of the vitamin D receptor (VDR) signaling pathway - cell viability counter screen (AID 743225; active means well fitted curve in the direction sought with a large enough effect in the repeat runs; an effect the other way counts as inactive or inconclusive; further: nearly all actives have a fitted effect of over 50% in size)
Method in brief: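 In this counter screen, VDR-bla HEK 293T cells receive test compound plus 3 nM final calcitriol for 16 h at 37C. Room-temperature steps of 2 h with the beta-lactamase substrate, then 30 min with CellTiter-Glo, precede the luminescence read.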

[3] = qHTS assay to identify small molecule agonists of the NFkB signaling pathway (AID 1159509; active means well fitted curve in the direction sought with a large enough effect in the signal ratio in the repeat runs, not every such curve was filed as active; the % refers to the signal ratio; further: series mostly up to about 61 µM)
Method in brief: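 ME-180 NFkB-bla, 2,000 cells/well, overnight plating; cpd pinned in DMSO, 5 h 37 C; B/G FRET substrate 1.5 h RT; ex 405, em 460/530 nm.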

[4] = qHTS assay to identify small molecule agonists of the NFkB signaling pathway - cell viability counter screen (AID 1159515); further: series mostly up to about 61 µM; nearly all actives have a fitted effect of over 55% in size
Method in brief: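 5 hr compound treatment of NFkB-bla ME-180 cells (2,000/well, seeded overnight beforehand), followed by reporter substrate for 1.5 hr. CellTiter-Glo added afterward; luminescence after 30 min RT.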

[5] = qHTS assay to identify small molecule agonists of the endoplasmic reticulum stress response signaling pathway (AID 1159516; active means well fitted activation curve with a large enough effect in the signal ratio in the repeat runs, not every such curve was filed as active; the % refers to the signal ratio)
Method in brief: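 Reporter HeLa cells (ESRE-beta-lactamase) underwent 5 hr compound incubation at 37 C and 5% CO2 in quantitative HTS format. Detection followed 2 hr of FRET substrate loading at room temperature.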

[6] = qHTS assay to identify small molecule agonists of the endoplasmic reticulum stress response signaling pathway - cell viability counter screen (AID 1159517);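 further: HeLa cells carrying an ER stress response element beta-lactamase reporter; series mostly up to about 61 µM; nearly all actives have a fitted effect of over 50% in size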
Method in brief: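 HeLa cells carrying an ESRE-driven beta-lactamase reporter receive compound for 5 hr at 37 C. Cell viability is then gauged with CellTiter-Glo by luminescence, 30 min at room temperature.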

[7] = qHTS assay to identify small molecule antagonists of the retinoid-related orphan receptor gamma (ROR-gamma) signaling pathway - cell viability counter screen (AID 1159520; active means well fitted curve in the direction sought with a large enough effect in the repeat runs; an effect the other way counts as inactive or inconclusive; further: nearly all actives have a fitted effect of over 50% in size)
Method in brief: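 Cytotoxicity was read from cellular ATP (CellTiter-Glo luminescence) after 16 hr at 37 C with 1 uM doxycycline induction. The inducer was added 2 hr after compound transfer to Tet-on ROR gamma CHO cells.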

[8] = qHTS assay to identify small molecule agonists of the AP-1 signaling pathway - cell viability counter screen (AID 1159525); further: nearly all actives have a fitted effect of over 55% in size
Method in brief: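 Luminescent ATP readout (Cell Titer Glo, 30 min RT), normalised to DMSO and tetra n-octyl ammonium bromide controls. Cells were ME-180 AP-1-bla in 0.5% dialyzed FBS Opti-MEM, with a 5 h, 37 °C compound exposure.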

[9] = qHTS assay to identify small molecule agonists of the AP-1 signaling pathway (AID 1159526); further: potency means the concentration at half of the fitted maximal effect
[10] = target: Nuclear receptor ROR-gamma (Homo sapiens) (UniProt P51449); experiment: qHTS assay to identify small molecule antagonists of the retinoid-related orphan receptor gamma (ROR-gamma) signaling pathway (AID 1159521; active means well fitted curve in the direction sought with a large enough effect in the repeat runs; an effect the other way counts as inactive or inconclusive)
Method in brief: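 Screening format: cell-based luciferase reporter in CHO cells with doxycycline-inducible RORγ. Compound pre-exposure lasts 2 h, doxycycline is 1 uM final, induction runs 16 h at 37 C, and ONE-Glo luminescence is read.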

Measured: Potency

CCOc1ccc(NC(N)=O)cc1
inactive: [1] | [2] | [3] | [4] | [5] | [6] | [7] | [8] | [9]

CCOC(=O)c1ccccc1O
inactive: [1] | [2] | [3] | [4] | [5] | [6] | [7] | [8] | [9]

CCCCNCCCC
inactive: [1] | [2] | [3] | [4] | [5] | [6] | [7] | [8] | [9]

CCCNC(C)(C)COC(=O)c1ccccc1
inactive: [1] | [2] | [3] | [4] | [5] | [6] | [7] | [8] | [9]

CCCCCCn1c(=O)c2c(ncn2C)n(C)c1=O
inactive: [1] | [2] | [3] | [4] | [5] | [6] | [7] | [8] | [9]

O=CCCc1ccccc1
inactive: [1] | [2] | [3] | [4] | [5] | [6] | [7] | [8] | [9]

O=C(C(Cl)Cl)N1CCOC12CCCCC2
inactive: [1] | [2] | [3] | [4] | [5] | [6] | [7] | [8] | [9]

N#CSCC(=O)O
inactive: [1] | [2] | [3] | [4] | [5] | [6] | [7] | [8] | [9]

CCCCC(=O)O[C@]1(C(=O)CO)[C@H](C)C[C@H]2[C@@H]3CCC4=CC(=O)C=C[C@]4(C)[C@@]3(F)[C@@H](O)C[C@@]21C
inactive: [1] | [2] | [3] | [4] | [5] | [6] | [7] | [8] | [9]

COC(=O)N[C@H](C(=O)N[C@@H](Cc1ccccc1)[C@@H](O)CN(Cc1ccc(-c2ccccn2)cc1)NC(=O)[C@@H](NC(=O)OC)C(C)(C)C)C(C)(C)C
inactive: [1] | [2] | [3] | [4] | [5] | [6] | [7] | [8] | [9]

CCc1nnc(NS(=O)(=O)c2ccc(N)cc2)s1
inactive: [1] | [2] | [3] | [4] | [5] | [6] | [7] | [8] | [9]

COc1cc(N)c(Cl)cc1C(=O)NC1CCN(Cc2ccccc2)CC1
inactive: [1] | [2] | [3] | [4] | [5] | [6] | [7] | [8] | [9]

CCC(=O)Nc1ccc(O)cc1
inactive: [1] | [2] | [3] | [4] | [5] | [6] | [7] | [8] | [9]

COc1cc(C)ccc1C(C)C
inactive: [1] | [2] | [3] | [4] | [5] | [6] | [7] | [8] | [9]

CO[Si](C)(C)OC
inactive: [1] | [2] | [3] | [4] | [5] | [6] | [7] | [8] | [9]

NNS(=O)(=O)c1ccc(Oc2ccc(S(=O)(=O)NN)cc2)cc1
inactive: [1] | [2] | [3] | [4] | [5] | [6] | [7] | [8] | [9]

COc1cc(Cl)ccc1Cl
inactive: [1] | [2] | [3] | [4] | [5] | [6] | [7] | [8] | [9]

Nc1cccc(S(=O)(=O)O)c1
inactive: [1] | [2] | [3] | [4] | [5] | [6] | [7] | [8] | [9]

CC(=O)OC1C2(C)CCC(C2)C1(C)C (stereo unspecified)
inactive: [1] | [2] | [3] | [4] | [5] | [6] | [7] | [8] | [9]

COC(=O)c1ccc(OC)cc1
inactive: [1] | [2] | [3] | [4] | [5] | [6] | [7] | [8] | [9]

O=S(=O)(O)C(F)(F)F
inactive: [1] | [2] | [3] | [4] | [5] | [6] | [7] | [8] | [9]

CN1[C@@H]2CC[C@H]1CC(OC(=O)c1c[nH]c3ccccc13)C2 (stereo partly specified)
inactive: [1] | [2] | [3] | [4] | [5] | [6] | [7] | [8]
active: [9] 23.9 µM

CCCNC(C)C(=O)Nc1c(C)csc1C(=O)OC (stereo unspecified)
inactive: [1] | [2] | [3] | [4] | [5] | [6] | [7] | [8] | [9]

CS(=O)(=O)c1ccc([C@@H](O)[C@@H](CF)NC(=O)C(Cl)Cl)cc1
inactive: [1] | [2] | [3] | [4] | [5] | [6] | [7] | [8] | [9]

CC1(C)S[C@@H]2[C@H](NC(=O)C(C(=O)O)c3ccccc3)C(=O)N2[C@H]1C(=O)O (stereo partly specified)
inactive: [1] | [2] | [3] | [4] | [5] | [6] | [7] | [8] | [9]

CC(=O)N[C@@H](CC(C)C)C(=O)O
inactive: [1] | [2] | [3] | [4] | [5] | [6] | [7] | [8] | [9]

OCCN(CCO)CCN(CCO)CCO
inactive: [1] | [2] | [3] | [4] | [5] | [6] | [7] | [8] | [9]

CC1(C)C(=O)N(Cl)C(=O)N1Br
inactive: [1] | [2] | [3] | [4] | [5] | [6] | [7] | [8] | [9]

CCOc1ccc(NS(=O)(=O)c2ccc(N)cc2)nn1
inactive: [1] | [2] | [3] | [4] | [5] | [6] | [7] | [8] | [9]

OCCN1CCN(CCO)CC1
inactive: [1] | [2] | [3] | [4] | [5] | [6] | [7] | [8] | [9]

Cc1ccsc1C(=CCCN1CCC[C@@H](C(=O)O)C1)c1sccc1C
inactive: [1] | [2] | [3] | [4] | [5] | [6] | [7] | [8] | [9]

O=C(O)[C@@H]1CSCN1
inactive: [1] | [2] | [3] | [4] | [5] | [6] | [7] | [8] | [9]

O=C1C=CC(=O)O1
inactive: [1] | [2] | [3] | [4] | [5] | [6] | [7] | [8] | [9]

CCOC(=O)[C@H](CCc1ccccc1)N[C@@H](C)C(=O)N1Cc2cc(OC)c(OC)cc2C[C@H]1C(=O)O
inactive: [1] | [2] | [3] | [4] | [5] | [6] | [7] | [8] | [9]

Cc1ccc([N+](=O)[O-])cc1Cl
inactive: [2] | [3] | [4] | [5] | [6] | [7] | [8] | [9]

Cc1c[nH]c(=S)[nH]c1=O
inactive: [3] | [4] | [5] | [7] | [10] | [8]

CC(C)NC[C@@H](O)COc1cccc2ccccc12
inactive: [1] | [2] | [3] | [4] | [5] | [7] | [10] | [8]

Cn1cnc2c(F)c(Nc3ccc(Br)cc3Cl)c(C(=O)NOCCO)cc21
inactive: [1] | [2] | [3] | [4] | [5] | [7] | [8] | [9]

CC(=O)Nc1ccc(C)c(Cl)c1
inactive: [1] | [3] | [4] | [5] | [7] | [8] | [9]

CN1CCN(c2c(F)cc3c(=O)c(C(=O)O)cn4c3c2SCC4)CC1
inactive: [1] | [2] | [3] | [4] | [5] | [7] | [8] | [9]

O=C1Nc2ccc([N+](=O)[O-])cc2C1=O
inactive: [1] | [3] | [4] | [6] | [7] | [10] | [8]

CC(=O)N(CC(O)CN(C(C)=O)c1c(I)c(C(=O)NCC(O)CO)c(I)c(C(=O)NCC(O)CO)c1I)c1c(I)c(C(=O)NCC(O)CO)c(I)c(C(=O)NCC(O)CO)c1I (stereo unspecified)
inactive: [1] | [2] | [3] | [4] | [5] | [7] | [8] | [9]

CCN(CCCc1ccccc1)CCCc1ccccc1
inactive: [1] | [3] | [4] | [6] | [7] | [10] | [8]

CN1CCN(C2=Nc3ccccc3Oc3ccc(Cl)cc32)CC1
inactive: [1] | [2] | [3] | [4] | [5] | [7] | [10] | [8]

CC(C)CCCCCCc1ccc(OCCOCCO)cc1
inactive: [1] | [2] | [3] | [4] | [5] | [6] | [7] | [8] | [9]

Cc1cc(NS(=O)(=O)c2ccc(N)cc2)nc(C)n1
inactive: [1] | [2] | [3] | [4] | [5] | [7] | [8] | [9]

CC(C)NCC(O)COc1ccc(CCOCC2CC2)cc1 (stereo unspecified)
inactive: [1] | [2] | [3] | [4] | [5] | [7] | [8] | [9]

CCCCCCCCc1ccc(S(=O)(=O)O)cc1
inactive: [2] | [3] | [4] | [5] | [7] | [10] | [8]

CC(C)OC(C)C
inactive: [1] | [2] | [3] | [4] | [5] | [7] | [10] | [9]

CC(C)(C)c1cccc(O)c1
inactive: [1] | [2] | [3] | [4] | [5] | [7] | [8] | [9]

CCCCC1CCC(=O)O1 (stereo unspecified)
inactive: [1] | [3] | [4] | [5] | [7] | [8] | [9]
